From PubChem BioAssay AID1875 (Broad Institute, 2009)
The campaign covered roughly 300,000 compounds. About 65 (0.02%) were called active.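 Rule for the calls: active = lowest replicate activity score at least 50, where 100 means six control SD above control mean; inconclusive = lowest score under 50 but half or more replicates reach 50; inactive = the rest.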 Shown is part of a subset that was picked to be rich in actives.

assay: perturbers of mRNA poly(A) processing – luminescence, S. cerevisiae, primary screen (AID 1875);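 note: yeast exposed to compound for 9 h at 30 °C; higher score means more reporter readthrough which indicates perturbed polyadenylation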; conditions: S. cerevisiae SKY197-pL101 polyadenylation reporter, beta-gal luminescence; at 12 µM; active compounds read high; efflux-impaired pdr1/pdr3 knockout yeast; score 100 = 6 SD above DMSO

Activity score, inactive:
O=C1OCC2=C1C(c1ccccc1)CC(=O)N2c1cccc(F)c1 (stereo not given) 19.6%, Cc1ccc(NS(=O)(=O)c2ccc(C(C)(C)C)cc2)cn1 -9.91%, CCOc1ccc(C2c3[nH]c4ccccc4c3CCN2Cc2cccn2-c2ncccn2)cc1 (stereo not given) 0.986%, COc1ccc(OC)c(NC(=O)CSc2nc(-c3ccccc3)cc(=O)[nH]2)c1 -4.65%, CN(CCOc1ccccc1)Cc1nc2cc(Cl)ccc2c(=O)[nH]1 6.63%, COc1cc(NS(=O)(=O)c2ccc(NC(=O)c3ccc([N+](=O)[O-])cc3)cc2)ncn1 -0.0482%, COc1ccc(/C=C2\SC(=S)N(CCC(=O)Nc3ccccn3)C2=O)cc1OC 14.3%, Cc1ccc(NC(=O)CSCC(=O)Nc2sccc2C#N)cc1 11.2%, O=C(NCc1ccccc1Cl)NC(=O)c1csc([N+](=O)[O-])c1 8.38%, CCNC(=O)CC1C(=O)N(c2ccc(OC)cc2)C(=O)N1CCOC (stereo not given) 13.9%, CC(C)Cc1nn2c(=O)cc(O)nc2s1 4.85%, O=C(c1[nH]ncc1-c1ccc(Cl)cc1)C1CO1 (stereo not given) 19.5%, COc1ccccc1N1CCN(S(=O)(=O)c2ccc3c(c2)NC(=O)CS3)CC1 9.75%, CC(=O)c1ccc(S(=O)(=O)N2CCN(c3nc4c(C)c(C)ccc4cc3C#N)CC2)cc1 13.6%, CN(C(=O)C1CCN(c2ncnc3c2nc2n3CCCCC2)CC1)C1CCCCC1 5.63%, Cc1c(NS(=O)(=O)c2ccc(NC3CCCC3)c([N+](=O)[O-])c2)c(=O)n(-c2ccccc2)n1C 0.246%, O=C1C2C3C=CC(C3)C2C(=O)N1c1ccc(S(=O)(=O)Nc2nccs2)cc1 (stereo not given) -1.69%, Cc1ccc(C(=O)N/C(=C\c2cn(C)c3ccccc23)C(=O)N2CCN(C)CC2)cc1 -4.13%, COC(=O)c1ccccc1NC(=O)CN(Cc1ccc(Cl)cc1)S(C)(=O)=O -7.02%, COc1ccc([N+](=O)[O-])cc1N(CC(O)CN(CC(C)C)CC(C)C)S(=O)(=O)c1ccc(C)cc1 (stereo not given) 12.6%, O=C(O)CCCn1cc(NC(=O)COc2cccc(Cl)c2)cn1 -6.55%, CCOc1ccc(N2CC(C(=O)NCc3ccccn3)CC2=O)cc1 (stereo not given) 9.19%, CSc1ncc(C(=O)Nc2ccc(C)cc2C)c(C)n1 2.7%, Cc1ccc(NC(=O)C(=O)NCC2CCN(C(=O)c3cccc([N+](=O)[O-])c3)CC2)cc1 15.6%, COc1cccc(C(=O)Nc2nnc(S(=O)(=O)N3CCOCC3)s2)c1 16.5%, COc1cccc(NC(=O)CC(c2ccc(OC(C)C)cc2)c2ccccc2OC)c1 (stereo not given) 10.2%, CC(/C=C/C1(O)C(C)CC(=O)CC1(C)C)OC1OC(CO)C(O)C(O)C1O (stereo not given) 14.6%, Cn1c(N)c(C(=O)COC(=O)/C=C/c2ccc(OC(F)F)cc2)c(=O)n(C)c1=O 0.664%, N/C(=N\S(=O)(=O)c1cc(C(F)(F)F)cc(C(F)(F)F)c1)c1cccs1 23.1%, CC1(C)C(C=C(Cl)Cl)C1C(=O)N(Cc1ccc(Cl)cc1)C1CCS(=O)(=O)C1 (stereo not given) -12.2%, CC(C)(C)C(=O)NC1CC2CCCC(C1)N2C(=O)Nc1ccccc1F (stereo not given) 0.739%, O=C1N(Cc2ccc3c(c2)OCO3)c2ccccc2C1(O)c1c[nH]c2ccccc12 (stereo not given) -1.62%, COc1ccc2c(c1)N(C)/C(=C1/SC(=S)N(NC(C)=O)C1=O)S2 -0.22%, O=C1c2ccccc2C(=O)N1Cc1cc(-c2ccccc2Cl)no1 16.1%, O=C(CCCCCn1c(=S)[nH]c2ccsc2c1=O)NC1CCCCC1 -14.5%, NC(N)=Nc1nc2ccc(Br)cc2c(=O)[nH]1 11.2%, CC1CC(NC(=O)/C(C#N)=C/c2ccc[nH]2)CC(C)(C)C1 (stereo not given) -5.8%, Nc1c(C(=O)c2cccs2)sc2nsc(SCCN3CCCCC3)c12 -10.6%, COC(=O)c1ccc(SCc2ccccc2)nc1 5.84%, N#C/C=C\Oc1ccc(Cl)cc1N -86.8%, COc1cc(C(=O)NCCOC(=O)c2cccc(N(C)C)c2)cc(OC)c1OC 1.84%, O=C(NCc1ccccc1)C1=C[C@@H](c2ccc(C(F)(F)F)cc2)C[C@@H](OCc2ccc(CO)cc2)O1 4.63%, COc1cccc(CNS(=O)(=O)c2cc3c(cc2C)n(C)c(=O)c(=O)n3C)c1 -4.51%, Cc1ccc(NC(=O)CN2CCc3ccccc3C2)cc1C -2.27%, CCN(CC)Cc1c(C(=O)N/N=C/c2cccc(OCc3ccc(F)cc3)c2)nnn1-c1nonc1N -15.4%, COc1cc(OC)c(-n2cc(-c3ccc(Cl)cc3)[nH]c2=O)cc1Cl -4.07%, COCc1[nH][nH]c(=O)c1C=Nc1ccc(F)cc1F -2.51%, CCOC(=O)N1CCN(CC(=O)n2c(C)c(C)c3ccccc32)CC1 -9.64%, CC1CCN(CCCn2c(SCC(=O)NC3CCCC3)nc3ccccc3c2=O)CC1 -3.59%, O=C(NC(=S)Nc1cccc2c(O)cccc12)c1cccc(Br)c1 -27%, C#CCOCCOCCOCCNc1nc(N2CCN(C(=O)C([C@@H](C)CC)n3cc(C(N)COC(=O)C(F)(F)F)nn3)CC2)nc(N2CCN(C(=O)[C@H](CCCCN)n3cc(C(N)CC(C)C)nn3)CC2)n1 (stereo not given in full) -6.03%, CC(C)c1ccc(OCC(O)CN2CCN(c3ccccn3)CC2)cc1 (stereo not given) -11.9%, CC(=O)N1CCN(c2ccc(NCc3ccc(C(C)C)cc3)cc2)CC1 11.3%

Activity score, active:
COc1cc(/C=C2/SC(=S)N(Cc3ccccc3)C2=O)cc(OC)c1O 425%, Cc1ccc(NC(=O)c2sc3nc(N)c(C#N)cc3c2N)cc1 55.3%
